Source: PubChem BioAssay (NCI)
This is part of a sample that, as a whole, favours compounds with a hit. Of some 83,000 tested, about 20% had one in any assay.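 Plates (96-well) were seeded with cells, treated with compound at one concentration, and incubated for 48 hours before percent growth was determined.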 A number with no mark means an inactive call. Activity calls are given as the source filed them. How the source made its calls: active means growth percent below 10; inactive means the rest.

Legend:
Experiment in all cases: NCI-60 one-dose screen, 48 h (100 = growth as untreated, 0 = no growth, -100 = all killed)
Details in all cases: 10 µM unless noted
SR leukemia = tested on: SR leukemia
RPMI-8226 leukemia = tested on: RPMI-8226 leukemia
OVCAR-8 ovarian = tested on: OVCAR-8 ovarian
OVCAR-5 ovarian = tested on: OVCAR-5 ovarian
OVCAR-4 ovarian = tested on: OVCAR-4 ovarian
SK-OV-3 ovarian = tested on: SK-OV-3 ovarian
IGROV1 ovarian = tested on: IGROV1 ovarian
OVCAR-3 ovarian = tested on: OVCAR-3 ovarian
HS 578T breast = tested on: HS 578T breast
NCI/ADR-RES ovarian = tested on: NCI/ADR-RES ovarian
T-47D breast = tested on: T-47D breast
BT-549 breast = tested on: BT-549 breast
MDA-MB-435 melanoma = tested on: MDA-MB-435 melanoma
SW-620 colon = tested on: SW-620 colon
MCF7 breast = tested on: MCF7 breast
HCT-116 colon = tested on: HCT-116 colon
HCC-2998 colon = tested on: HCC-2998 colon
KM12 colon = tested on: KM12 colon

| Compound | growth (SR leukemia) | growth (RPMI-8226 leukemia) | growth (OVCAR-8 ovarian) | growth (OVCAR-5 ovarian) | growth (OVCAR-4 ovarian) | growth (SK-OV-3 ovarian) | growth (IGROV1 ovarian) | growth (OVCAR-3 ovarian) | growth (HS 578T breast) | growth (NCI/ADR-RES ovarian) | growth (T-47D breast) | growth (BT-549 breast) | growth (MDA-MB-435 melanoma) | growth (SW-620 colon) | growth (MCF7 breast) | growth (HCT-116 colon) | growth (HCC-2998 colon) | growth (KM12 colon) |
| --- | --- | --- | --- | --- | --- | --- | --- | --- | --- | --- | --- | --- | --- | --- | --- | --- | --- | --- |
| COc1cc2nc(Cl)nc(Nc3cccc(C(=O)/C=C/c4ccc(Cl)cc4)c3)c2cc1OC | 10.4% | 0.0429% (active) | 78.9% | 85.5% | 70.8% | 89% | 68.3% | 48.8% | 101% | 65.7% | 71.1% | 67% | 69.9% | -5.87% (active) | 19.7% | -0.905% (active) | 93.4% | 40.5% |
| COc1cc(-c2cc3ncccc3c3nc(N)c4cccnc4c23)cc(OC)c1OC | 28.3% | 23.2% | 26.9% | 35.7% | 54.3% | 20.5% | 41% | 15.1% | 16.8% | 10.5% | 35% | 27.6% | -33.7% (active) | 23.9% | 21.7% | 9.87% (active) | 40.2% | 30.8% |
| Oc1ccc(CCC2CCCC(CCc3ccc(OCCF)cc3)N2)cc1 (stereo not drawn) | 67.2% | 90.8% | 93.3% | 89.4% | 82.9% | 96% | 96.2% | 107% | 97.5% | 87.6% | 72.8% | 96.4% | 99.5% | 112% | 89% | 86% | 88.4% | 104% |
| Cc1ccc(Sc2sc(-c3ccccc3)nc2[P+](c2ccccc2)(c2ccccc2)c2ccccc2)cc1 | -10.1% (active) | -39.2% (active) | 7.53% (active) | 25.4% | 2.09% (active) | -22.5% (active) | -0.559% (active) | -9.1% (active) | -1.87% (active) | -7.72% (active) | -9.83% (active) | -15.4% (active) | -16.3% (active) | 8.24% (active) | -4.53% (active) | -14.3% (active) | -11.2% (active) | -37.6% (active) |
| Oc1ccc(Nc2ccccc2)cc1 | 94.2% | 97.5% | 96% | 123% | 70.5% | 97.9% | 101% | 94.2% | 105% | 87.8% | 91.7% | 74% | 75.8% | 88.7% | 89.2% | 99.2% | 107% | 79.1% |
| CCCCCCCCNc1cccc2c1C(=O)c1ccccc1C2=O | 108% | 105% | 111% | 105% | 103% | 108% | 105% | 92.6% | 95.7% | 112% | 94.5% | 101% | 105% | 93.5% | 102% | 103% | 107% | 103% |
| COc1cccc(-c2nn(-c3ccccc3)cc2-c2ccnc(NCCCNS(=O)(=O)c3ccc(Cl)cc3)c2)c1 | 7.26% (active) | 26.6% | 37.3% | 75.3% | 42.8% | 60.5% | 41.4% | 54% | 49.9% | 35.6% | 14.2% | 58.1% | 42.9% | 62.6% | 24.3% | 31.1% | 33.5% | 38.9% |
| C=C(C)[C@@H]1CC[C@]2(C)[C@H](CC=C3[C@@H]4CC(C)(C)CC[C@]4(C(=O)OC)CC[C@]32C)[C@@]1(C)CC/C(N)=N/O | 0.151% (active) | 34.9% | 38.4% | 90.4% | 36.4% | 68% | 80.2% | 67.2% | 72.4% | -24.5% (active) | 6.99% (active) | 63.7% | 80.5% | 67.6% | 3.92% (active) | 18.5% | -53% (active) | 61% |
| CCCCC[C@H]1C/C=C2/C(=O)C=C[C@@H]2C/C=C\CCCC(=O)O[C@@H](CCCCC)C/C=C2/C(=O)C=C[C@@H]2C/C=C\CCCC(=O)O1 | -21.5% (active) | -30.4% (active) | -20.7% (active) | -68.2% (active) | -74.3% (active) | -52.7% (active) | -68.3% (active) | -93.5% (active) | 4.33% (active) | -2.14% (active) | -74.8% (active) | -72.9% (active) | -78.9% (active) | -54.1% (active) | -70.9% (active) | -96.4% (active) | -79.5% (active) | -86.3% (active) |
| CCCCCCCC(=O)SCC/C=C/[C@@H]1CC(=O)NCc2cccc(n2)CN(Cc2ccc(Cl)cc2)CC(=O)N[C@@H](C(C)C)C(=O)O1 | 8.39% (active) | 8.51% (active) | -0.619% (active) | -5.64% (active) | 28% | -24.5% (active) | 10.9% | 3.13% (active) | -5.68% (active) | 13% | 30.9% | 38.8% | 6.92% (active) | 16.7% | 9.09% (active) | -1.93% (active) | -24.2% (active) | 5.69% (active) |
| Fc1ccc(NCc2nnc(-c3ccc(Cl)cc3)o2)cc1 | 71.1% | 54.1% | 79.9% | 86.9% | 69.2% | 81.5% | 51.6% | 79.6% | 84.6% | 90.6% | 57% | 77.8% | 94.8% | 90.4% | 55.2% | 53.7% | 98% | 84.8% |
| COc1cc(OC)c2c(c1)c1nc3cc(C)c(C)cc3nc1n2CCN(C)C | 49.4% | 65.2% | 79.3% | 105% | 87.8% | 93.7% | 87.2% | 109% | 91.9% | 82% | 74.3% | 97.4% | 91.7% | 66% | 66.2% | 69.7% | 93.9% | 86.3% |
| CCOC(=O)C/C(=C\c1ccccc1)C(C)=O | 96.7% | 95% | 90.9% | 108% | 112% | 75.1% | 109% | 107% | 108% | 110% | 68.1% | 98.4% | 109% | 103% | 101% | 88.7% | 107% | 101% |
| COc1ccccc1-n1cnc(N)c1C(=O)c1cc(OC)c(OC)c(OC)c1 | 30.2% | 30.9% | 61.8% | 79.1% | 65.9% | 48.2% | 45.5% | -21.3% (active) | -12.8% (active) | 55.1% | 49.8% | 47.1% | -15% (active) | 23.7% | 12.4% | 24.5% | 61.7% | 16.1% |
| CN1CCN(c2ccc3nc(-c4[nH]ncc4Nc4ncnc5c4OCCCN5)[nH]c3c2)CC1 | 3.46% (active) | -36.3% (active) | 0.0729% (active) | -61.4% (active) | -35.2% (active) | -21.5% (active) | -21.4% (active) | -32.2% (active) | -5.79% (active) | -6.16% (active) | -27.4% (active) | -74.2% (active) | -80.1% (active) | -58.1% (active) | -57.2% (active) | -11.8% (active) | -84.2% (active) | -72.7% (active) |
| CC1(C)CC[C@]2(C(=O)Nc3ccccn3)CC[C@]3(C)C(=CC[C@@H]4[C@@]5(C)C/C(=C/c6ccncc6)C(=O)C(C)(C)[C@@H]5CC[C@]43C)[C@@H]2C1 | 8.26% (active) | -0.291% (active) | 41.5% | 75.5% | 17.1% | 71.8% | 50.6% | 12.6% | 56.7% | 51.3% | 13.3% | 35.7% | 14.8% | 20% | 21.7% | -1.02% (active) | 25% | -6.73% (active) |
